Experiment [1] in a line: Drug repurposing screens with cells derived from glioblastoma tumor samples (AID 1345199). Also: nearly all actives have a fitted effect of over 40% in size. Also: potency is read from the fitted curve at half-maximal effect. As to activity, negative = cell killing: % is scaled to controls: 0 for no effect and ±100 for the full control effect. The note with it: GBM patient neurospheres viability, ATP luminescence, 48 h. Summed up:
(§1)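 Primary testing used CD133+ neurospheres from four GBM patients, seven concentrations, 48 h exposure and ATP-based viability; confirmation added three slower-growing patient lines.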

Experiment [2] deals with astro (control astrocytes). The description is as above. The note with it: viability, ATP luminescence, 48 h; series mostly up to 45.9 µM. An outline of the steps:
as §1

For experiment [3], the target named is Nuclear receptor subfamily 1 group I member 2 (Rattus norvegicus) (UniProt Q9R1A7). The experiment in a line: qHTS assay for small molecule activators of the rat pregnane X receptor (rPXR) signaling pathway (AID 651751; call rule not given here; also: 0% is about no effect). The note with it: rPXR reporter cells, luciferase (One-Glo), 24 h. (Quantitative high-throughput screening tests each substance at several concentrations.)

Experiment [4] is described as follows: qHTS assay for small molecule activators of the human pregnane X receptor (PXR) signaling pathway (AID 720659; call rule not given here; also: 0% is about no effect). The conditions noted are these: DPX-2 HepG2 CYP3A4-luciferase, 24 h; series mostly up to 92.3 µM.
[5] abbreviates: at 45.9 µM (top of the series), tumour line B.
[6] abbreviates: at 45.9 µM (top of the series), tumour line D.
[7] abbreviates: at 46 µM (top of the series), tumour line A.
[8] abbreviates: at 46.1 µM (top of the series), tumour line C.
The mark [9] stands for this setting: at 20 µM (top of the series), tumour line C.
Setting [10] is: at 21.2 µM (top of the series), tumour line B.
Setting [11] is: at 21.2 µM (top of the series), tumour line D.
Where [12] appears, read: at 21.3 µM (top of the series), tumour line A.

The values below come from PubChem BioAssay (NCATS).

Unmarked numbers belong to inactive results. Records with an inconclusive call do not appear. Activity calls are given as the source filed them. Unless noted, calls follow the shape of the dose curve; as a rule, active = well fitted inhibition curve with a large enough effect; inconclusive = small, poorly fitted or top-dose-only effect; inactive = flat fitted curve, though single readings scatter.

Sequence of Nuclear receptor subfamily 1 group I member 2 (Rattus norvegicus) (Q9R1A7 whole entry, looked up): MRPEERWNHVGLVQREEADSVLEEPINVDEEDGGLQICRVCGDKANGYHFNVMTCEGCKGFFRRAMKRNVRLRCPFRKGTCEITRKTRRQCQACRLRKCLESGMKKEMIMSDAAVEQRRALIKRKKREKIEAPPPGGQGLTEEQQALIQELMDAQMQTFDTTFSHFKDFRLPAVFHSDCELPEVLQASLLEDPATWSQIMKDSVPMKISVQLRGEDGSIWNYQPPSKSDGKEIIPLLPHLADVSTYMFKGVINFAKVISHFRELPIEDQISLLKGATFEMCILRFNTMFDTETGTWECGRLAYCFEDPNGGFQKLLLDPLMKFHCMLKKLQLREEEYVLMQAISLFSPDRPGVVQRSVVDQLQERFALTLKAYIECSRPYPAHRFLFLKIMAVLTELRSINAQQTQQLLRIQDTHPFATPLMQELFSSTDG

With `O=C(NCCCN1CCOCC1)c1ccc(Cl)cc1`, the activity, negative = cell killing in experiment [1] (setting [5]) is -1.61%; in experiment [1] (setting [6]), -16.9%; in experiment [1] (setting [7]) it was -28.4%; in experiment [1] (setting [8]) it was -13.2%. The result in experiment [2] was inactive.

Take `CC(=O)Oc1cccc(C)c1`: the activity, negative = cell killing in experiment [1] (setting [5]) is -2.63%; in experiment [1] (setting [6]) it was -6.87%; in experiment [1] (setting [7]), -17.9%; in experiment [1] (setting [8]), -0.258%. Moreover, the outcome in experiment [2] was inactive.

`O=C(O)c1ccc(OCCCOc2ccc(C(=O)O)cc2)cc1`: the activity, negative = cell killing in experiment [1] (setting [5]) was -4.79%; in experiment [1] (setting [6]), -29%; in experiment [1] (setting [7]), -33.4%; in experiment [1] (setting [8]) it was -12%. Besides, the call in experiment [2] was inactive.

Turning to `O=C(O)c1ccccc1OP(=O)(O)O`, the activity, negative = cell killing in experiment [1] (setting [5]) was -8.79%; in experiment [1] (setting [6]), 13.5%; in experiment [1] (setting [7]), -28.4%; in experiment [1] (setting [8]) it was -24.8%.

Consider `CN(C(=O)c1c(O)c2ccccc2n(C)c1=O)c1ccccc1`, for which the activity, negative = cell killing in experiment [1] (setting [5]) is -5.78%; in experiment [1] (setting [6]) it was -11.8%; in experiment [1] (setting [7]), -31.5%; in experiment [1] (setting [8]), -28.1%.

On to `O=c1[nH]cnc2nc[nH]c12`, for which the activity, negative = cell killing in experiment [1] (setting [5]) is -0.606%; in experiment [1] (setting [6]) it was 15.6%; in experiment [1] (setting [7]), -28.5%; in experiment [1] (setting [8]), -12.9%. For the same compound, the compound was called inactive in experiment [2].

As to `CC(C)CCOC(=O)c1ccc(N(C)C)cc1`, the activity, negative = cell killing in experiment [1] (setting [5]) is -5.37%; in experiment [1] (setting [6]), -2.75%; in experiment [1] (setting [7]) it was -50%; in experiment [1] (setting [8]) it was -13.2%. The result in experiment [2] was inactive.

As for `CC(N)CCCC(C)(C)O` (centres undefined), the activity, negative = cell killing in experiment [1] (setting [5]) was -8.17%; in experiment [1] (setting [6]) it was -3.88%; in experiment [1] (setting [7]), -24.8%; in experiment [1] (setting [8]) it was -13.9%. In addition, the call in experiment [2] was inactive.

Turning to `O=C(NCN1CCOCC1)c1cnccn1`, the activity, negative = cell killing was -3.93% in experiment [1] (setting [5]), -22.6% in experiment [1] (setting [6]), -8.03% in experiment [1] (setting [7]) and -4.53% in experiment [1] (setting [8]). Also, the compound was classed as inactive in experiment [2].

Regarding `CCCNC(C)(C)COC(=O)c1ccccc1`, the activity, negative = cell killing in experiment [1] (setting [5]) is -3.47%; in experiment [1] (setting [6]) it was 11.4%; in experiment [1] (setting [7]), -6.31%; in experiment [1] (setting [8]), 1.22%. The outcome in experiment [2] was inactive.

Consider `O=C(Cn1ccnc1[N+](=O)[O-])NCCO`, for which the activity, negative = cell killing in experiment [1] (setting [5]) was -12.6%; in experiment [1] (setting [6]) it was -6.24%; in experiment [1] (setting [7]), -16.3%; in experiment [1] (setting [8]) it was -12.1%. In addition, the call in experiment [2] was inactive.

With `C[C@]1(Cn2ccnn2)[C@H](C(=O)O)N2C(=O)C[C@H]2S1(=O)=O`, the activity, negative = cell killing was -6.98% in experiment [1] (setting [5]), -15.1% in experiment [1] (setting [6]), -24.4% in experiment [1] (setting [7]) and -1.25% in experiment [1] (setting [8]). Moreover, the call in experiment [2] was inactive.

Take `CCc1nnc(NS(=O)(=O)c2ccc(N)cc2)s1`: the activity, negative = cell killing in experiment [1] (setting [5]) is -21.8%; in experiment [1] (setting [6]), -9.53%; in experiment [1] (setting [7]), -28.8%; in experiment [1] (setting [8]), -20.9%. Also, in experiment [2], the outcome was inactive.

For the compound `CCN(CC)CC1CCCCN1CC(=O)N1c2ccccc2C(=O)Nc2cccnc21` (centres undefined), the activity, negative = cell killing in experiment [1] (setting [5]) is -15.7%; in experiment [1] (setting [6]) it was -5.02%; in experiment [1] (setting [8]) it was -18.7%. Also, the Potency in experiment [1] (tumour line A) was 20 µM (active). In addition, in experiment [2], the compound was called inactive.

Turning to `CC[C@]12CCCN3CCc4c(n(c5ccccc45)[C@@](O)(C(=O)OC)C1)[C@@H]32`, in experiment [1] (tumour line A), the Potency was 17.8 µM (active).

Turning to `O=C(/C=C/c1ccc(O)c(O)c1)O[C@@H]1C[C@@](OC(=O)/C=C/c2ccc(O)c(O)c2)(C(=O)O)C[C@@H](O)[C@@H]1O`, the Potency in experiment [1] (tumour line A) is 28.2 µM (active).

For the compound `CC(=O)N(CC(O)CN(C(C)=O)c1c(I)c(C(=O)NCC(O)CO)c(I)c(C(=O)NCC(O)CO)c1I)c1c(I)c(C(=O)NCC(O)CO)c(I)c(C(=O)NCC(O)CO)c1I` (centres undefined), the activity, negative = cell killing in experiment [1] (setting [9]) is 4.37%; in experiment [1] (setting [10]), -1.18%; in experiment [1] (setting [11]) it was 15.1%; in experiment [1] (setting [12]), -9.07%. In experiment [2], the call was inactive.

Turning to `C1CCN2C[C@@H]3C[C@@H](CN4CCCC[C@@H]34)[C@H]2C1`, the activity, negative = cell killing in experiment [1] (setting [9]) was 4.02%; in experiment [1] (setting [10]), -1.82%; in experiment [1] (setting [11]), -18%; in experiment [1] (setting [12]) it was -22%. In experiment [2], the call was inactive.

In the case of `COc1ccc(NS(=O)(=O)c2ccc(N)cc2)nn1`, the activity, negative = cell killing in experiment [1] (setting [9]) was -22.2%; in experiment [1] (setting [10]), -14.9%; in experiment [1] (setting [11]), -7.76%; in experiment [1] (setting [12]) it was -20.5%. The result in experiment [2] was inactive.

Regarding `NNC(=O)CP(=O)(c1ccccc1)c1ccccc1`, the activity, negative = cell killing in experiment [1] (setting [5]) was -1.23%; in experiment [1] (setting [6]), -15%; in experiment [1] (setting [7]) it was -19.4%; in experiment [1] (setting [8]) it was -12.7%. Further, the compound was classed as inactive in experiment [2].

Turning to `CCOc1ccc(C(=O)OCCN(CC)CC)cc1`, the activity, negative = cell killing in experiment [1] (setting [5]) was -7.64%; in experiment [1] (setting [6]), -13.5%; in experiment [1] (setting [7]), -29%; in experiment [1] (setting [8]), -17.9%. In addition, the outcome in experiment [2] was inactive.

`OC[C@@H](O)[C@@H](O)[C@H](O)[C@H](O)CO`: the activity, negative = cell killing in experiment [1] (setting [5]) is -7.17%; in experiment [1] (setting [6]) it was -4.25%; in experiment [1] (setting [7]), -11.8%; in experiment [1] (setting [8]) it was -0.87%. The call in experiment [2] and in experiment [4] was inactive. Also, in experiment [3], the max response is -1.36%.

`Cc1cc(C)c(NC(=O)CN(CC(=O)O)CC(=O)O)c(C)c1Br`: the activity, negative = cell killing in experiment [1] (setting [5]) was -5.55%; in experiment [1] (setting [6]), -2.68%; in experiment [1] (setting [7]) it was -17.3%; in experiment [1] (setting [8]), -18.8%. Besides, in experiment [2], the result was inactive.

For `COC(=O)c1cccnc1`, the activity, negative = cell killing in experiment [1] (setting [5]) is -7.13%; in experiment [1] (setting [6]) it was -4.81%; in experiment [1] (setting [7]), -28.2%; in experiment [1] (setting [8]), 40.1%. The outcome in experiment [2] was inactive.

With `CC1CC(OC(=O)c2ccccc2O)CC(C)(C)C1` (centres undefined), the activity, negative = cell killing in experiment [1] (setting [5]) is -18.3%; in experiment [1] (setting [6]), -10.1%; in experiment [1] (setting [7]), -28.9%; in experiment [1] (setting [8]), 1.33%. Also, in experiment [2], the compound was classed as inactive. The max response in experiment [3] was 5.1%.

As for `CC(C)=CCC/C(C)=C/CO`, the activity, negative = cell killing in experiment [1] (setting [5]) is -6.27%; in experiment [1] (setting [6]), 1.11%; in experiment [1] (setting [7]), -25.2%; in experiment [1] (setting [8]) it was 8.23%. Moreover, the call in experiment [2] was inactive. In addition, the max response in experiment [3] was 1.1%.
